The nature of experiment [1]: NCI Yeast Anticancer Drug Screen. Data for the rad50 strain (AID 155).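 Further: 0% = growth of vehicle-only cultures of the same strain.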 The conditions noted are these: S. cerevisiae rad50 strain growth inhibition, active compounds read high. The method, boiled down:
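DNA repair mutant yeast, compound exposure, growth read-out; inhibition is taken relative to vehicle.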

Experiment [2] can be described thus: NCI Yeast Anticancer Drug Screen. Data for the mec2-1 strain (AID 157). The conditions noted are these: S. cerevisiae mec2-1 strain, active compounds read high. In outline:
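Vehicle-treated cultures served as reference for growth inhibition of compound-exposed mec2-1 yeast.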

A short description of experiment [3]: NCI Yeast Anticancer Drug Screen. Data for the sgs1 mgt1 strain (AID 161).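 Further: 0% = growth of cultures given vehicle only.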 As to conditions: S. cerevisiae sgs1 mgt1 strain, active compounds read high. In outline: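 Test agents were incubated with a DNA-repair-mutant yeast strain. Growth was then read and compared against vehicle-treated controls.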
Experiment [4] in a line: NCI Yeast Anticancer Drug Screen. Data for the cln2 rad14 strain (AID 165).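 Further: 0% = growth equal to vehicle treated cultures.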 As to conditions: S. cerevisiae cln2 rad14 strain, active compounds read high. In outline:
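Each compound was tested on cln2 rad14 yeast. Inhibition of growth was calculated against vehicle-exposed controls.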

A short description of experiment [5]: NCI Yeast Anticancer Drug Screen. Data for the bub3 strain (AID 167). As to conditions: S. cerevisiae bub3 mutant strain, active compounds read high. The method, boiled down:
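In this screen, a yeast mutant lacking normal mitotic checkpoint function is challenged with compound. Relative growth versus vehicle gives the inhibition value.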

Experiment [6] is described as follows: NCI Yeast Anticancer Drug Screen. Data for the mlh1 rad18 strain (AID 175). The conditions noted are these: S. cerevisiae mlh1 rad18 strain growth inhibition, active compounds read high. In outline:
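Vehicle-treated cultures served as the reference for growth inhibition in a yeast strain carrying DNA damage repair alterations exposed to each compound.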

Where [7] appears, read: at 5.0 µM (retest, dose inferred, filed as 0.5).
Where [8] appears, read: at 50.0 µM (retest, dose inferred, filed as 5.0).

About 79,000 compounds went through this panel and 15% of them were active in at least one assay; those are over-represented in the sample as a whole. Values without a mark were called inactive. Activity calls are given as the source filed them. No stated cut-off is given here; in the data, active means growth inhibition above about 70%; inactive means the rest.

In the case of `S=c1[nH]c2ccccc2s1.[Pb]`, the growth inhibition in experiment [1] (setting [7]) is -11%; in experiment [1] (setting [8]) it was 16%; in experiment [1] (at 50.0 µM), 93.7% (active); in experiment [2] (setting [7]), -1%; in experiment [2] (setting [8]) it was 6%; in experiment [2] (at 50.0 µM), 94.8% (active). In addition, the growth inhibition was 0% in experiment [3] (setting [7]); 8% in experiment [3] (setting [8]); 95.5% (active) in experiment [3] (at 50.0 µM); -10% in experiment [4] (setting [7]); -11% in experiment [4] (setting [8]); 64.2% in experiment [4] (at 50.0 µM). Further, the growth inhibition in experiment [5] (setting [7]) is -4%; in experiment [5] (setting [8]) it was -7%; in experiment [5] (at 50.0 µM) it was 94% (active); in experiment [6] (setting [7]), -5%; in experiment [6] (setting [8]), -8%; in experiment [6] (at 50.0 µM) it was 90.9% (active).

Regarding `CC(=O)[O][Sn]([c]1ccccc1)([c]1ccccc1)[c]1ccccc1`, the growth inhibition is 97% (active) in experiment [1] (setting [7]); 99% (active) in experiment [1] (setting [8]); 91.1% (active) in experiment [1] (at 50.0 µM); 99% (active) in experiment [2] (setting [7]); 99% (active) in experiment [2] (setting [8]); 93.4% (active) in experiment [2] (at 50.0 µM). The growth inhibition was 98% (active) in experiment [3] (setting [7]); 98% (active) in experiment [3] (setting [8]); 93.6% (active) in experiment [3] (at 50.0 µM); 90% (active) in experiment [4] (setting [7]); 98% (active) in experiment [4] (setting [8]); 92.8% (active) in experiment [4] (at 50.0 µM). Also, the growth inhibition in experiment [5] (setting [7]) was 98% (active); in experiment [5] (setting [8]), 96% (active); in experiment [5] (at 50.0 µM), 92.1% (active); in experiment [6] (setting [7]), 100% (active); in experiment [6] (setting [8]), 99% (active); in experiment [6] (at 50.0 µM) it was 91.4% (active).

As for `COc1ccc(Br)c(/C=C/[N+](=O)[O-])c1`, the growth inhibition in experiment [1] (setting [7]) is 23%; in experiment [1] (setting [8]) it was 90% (active); in experiment [1] (at 50.0 µM), 99.5% (active); in experiment [2] (setting [7]) it was 11%; in experiment [2] (setting [8]) it was 96% (active); in experiment [2] (at 50.0 µM), 99.7% (active). Further, the growth inhibition in experiment [3] (setting [7]) is 16%; in experiment [3] (setting [8]), 82% (active); in experiment [3] (at 50.0 µM), 99.7% (active); in experiment [4] (setting [7]), 0%; in experiment [4] (setting [8]) it was 65%; in experiment [4] (at 50.0 µM), 11.7%. Also, the growth inhibition in experiment [5] (setting [7]) was 5%; in experiment [5] (setting [8]), 92% (active); in experiment [5] (at 50.0 µM) it was 95.5% (active); in experiment [6] (setting [7]), 6%; in experiment [6] (setting [8]) it was 96% (active); in experiment [6] (at 50.0 µM) it was 87.8% (active).

As for `CC1(Br)Cc2ccccc2C1=O` (configuration not stated), the growth inhibition in experiment [1] (setting [7]) was 3%; in experiment [1] (setting [8]), 43%; in experiment [1] (at 50.0 µM), -2.2%; in experiment [2] (setting [7]), 4%; in experiment [2] (setting [8]), 33%; in experiment [2] (at 50.0 µM) it was 37.2%. The growth inhibition in experiment [3] (setting [7]) is 2%; in experiment [3] (setting [8]) it was 31%; in experiment [3] (at 50.0 µM), 42.3%; in experiment [4] (setting [7]) it was 1%; in experiment [4] (setting [8]), 16%; in experiment [4] (at 50.0 µM) it was -35%. Further, the growth inhibition was -2% in experiment [5] (setting [7]); 36% in experiment [5] (setting [8]); 70% (active) in experiment [5] (at 50.0 µM); 4% in experiment [6] (setting [7]); 34% in experiment [6] (setting [8]); 20.4% in experiment [6] (at 50.0 µM).

With `COc1cc(/C=C(/C)[N+](=O)[O-])ccc1O`, the growth inhibition is 90% (active) in experiment [1] (setting [7]); 99% (active) in experiment [1] (setting [8]); 99.1% (active) in experiment [1] (at 50.0 µM); 13% in experiment [2] (setting [7]); 100% (active) in experiment [2] (setting [8]); 99.6% (active) in experiment [2] (at 50.0 µM). Moreover, the growth inhibition was 42% in experiment [3] (setting [7]); 54% in experiment [3] (setting [8]); 99.5% (active) in experiment [3] (at 50.0 µM); 19% in experiment [4] (setting [7]); 99% (active) in experiment [4] (setting [8]); 98.6% (active) in experiment [4] (at 50.0 µM). Further, the growth inhibition is 14% in experiment [5] (setting [7]); 99% (active) in experiment [5] (setting [8]); 99.1% (active) in experiment [5] (at 50.0 µM); 59% in experiment [6] (setting [7]); 99% (active) in experiment [6] (setting [8]); 99.2% (active) in experiment [6] (at 50.0 µM).

`CCC[CH2][Sn]1([CH2]CCC)[O]CC(CN2CCCCC2)[O]1` (configuration not stated): the growth inhibition in experiment [1] (setting [7]) was 25%; in experiment [1] (setting [8]), 94% (active); in experiment [1] (at 50.0 µM), 82.7% (active); in experiment [2] (setting [7]), 20%; in experiment [2] (setting [8]), 95% (active); in experiment [2] (at 50.0 µM) it was 85.4% (active). The growth inhibition in experiment [3] (setting [7]) is 32%; in experiment [3] (setting [8]), 95% (active); in experiment [3] (at 50.0 µM), 82.8% (active); in experiment [4] (setting [7]), 22%; in experiment [4] (setting [8]), 91% (active); in experiment [4] (at 50.0 µM) it was 78.5% (active). The growth inhibition was 34% in experiment [5] (setting [7]); 96% (active) in experiment [5] (setting [8]); 88% (active) in experiment [5] (at 50.0 µM); 30% in experiment [6] (setting [7]); 96% (active) in experiment [6] (setting [8]); 87% (active) in experiment [6] (at 50.0 µM).

As to `CC(CCC/C=C/CCCN(C)C(=N)N)CC(C)C1OC(=O)C(C)C(O)/C=C/C(C)C(O)C(C)C(O)C(C)C(O)CCCC(O)CC2(O)OC(CC(OC(=O)CC(=O)O)CC(O)CC(O)C(C)C(O)/C=C/C=C/C1C)CC(O)C2O` (configuration not stated), the growth inhibition is -79% in experiment [1] (setting [7]); 99% (active) in experiment [1] (setting [8]); 92.9% (active) in experiment [1] (at 50.0 µM); 7% in experiment [2] (setting [7]); 99% (active) in experiment [2] (setting [8]); 94.1% (active) in experiment [2] (at 50.0 µM). Further, the growth inhibition in experiment [3] (setting [7]) is 6%; in experiment [3] (setting [8]), 99% (active); in experiment [3] (at 50.0 µM), 93.6% (active); in experiment [4] (setting [7]), 21%; in experiment [4] (setting [8]) it was 99% (active); in experiment [4] (at 50.0 µM) it was 92.2% (active). Moreover, the growth inhibition is 9% in experiment [5] (setting [7]); 99% (active) in experiment [5] (setting [8]); 93.1% (active) in experiment [5] (at 50.0 µM); 13% in experiment [6] (setting [7]); 99% (active) in experiment [6] (setting [8]); 92.8% (active) in experiment [6] (at 50.0 µM).

As to `CC(C)CCC(=O)OC1CCC2(C)C(=CCC3C2CCC2(C)C(O)CCC32)C1` (configuration not stated), the growth inhibition in experiment [1] (setting [7]) is 16%; in experiment [1] (setting [8]), 23%; in experiment [1] (at 50.0 µM) it was 42%; in experiment [2] (setting [7]), -2%; in experiment [2] (setting [8]) it was 5%; in experiment [2] (at 50.0 µM), -1.95%. Moreover, the growth inhibition in experiment [3] (setting [7]) was 5%; in experiment [3] (setting [8]) it was 27%; in experiment [3] (at 50.0 µM), 36.4%; in experiment [4] (setting [7]), 0%; in experiment [4] (setting [8]) it was 5%; in experiment [4] (at 50.0 µM), 19.2%. Also, the growth inhibition in experiment [5] (setting [7]) is 2%; in experiment [5] (setting [8]) it was 15%; in experiment [5] (at 50.0 µM), 3.95%; in experiment [6] (setting [7]), -2%; in experiment [6] (setting [8]) it was 43%; in experiment [6] (at 50.0 µM), 72.6% (active).

Regarding `C(=P(c1ccccc1)(c1ccccc1)c1ccccc1)[P+](c1ccccc1)(c1ccccc1)c1ccccc1.[Cl][Fe]([Cl])([Cl])[Br]`, the growth inhibition was 98% (active) in experiment [1] (setting [7]); 99% (active) in experiment [1] (setting [8]); 99.5% (active) in experiment [1] (at 50.0 µM); 98% (active) in experiment [2] (setting [7]); 99% (active) in experiment [2] (setting [8]); 99.5% (active) in experiment [2] (at 50.0 µM). Also, the growth inhibition in experiment [3] (setting [7]) is 99% (active); in experiment [3] (setting [8]), 99% (active); in experiment [3] (at 50.0 µM), 99.5% (active); in experiment [4] (setting [7]), 98% (active); in experiment [4] (setting [8]), 99% (active); in experiment [4] (at 50.0 µM) it was 99.2% (active). Also, the growth inhibition in experiment [5] (setting [7]) is 98% (active); in experiment [5] (setting [8]), 99% (active); in experiment [5] (at 50.0 µM) it was 99.5% (active); in experiment [6] (setting [7]) it was 99% (active); in experiment [6] (setting [8]), 99% (active); in experiment [6] (at 50.0 µM), 99.4% (active).
